Results filed as inconclusive are left out. A call without a number means that no potency is given here. Activity calls are given as the source filed them. The call rests on the fitted dose curve; in most records, active means well fitted inhibition curve with a large enough effect in the polarisation, with a control signal flat (not every such curve was filed as active); inconclusive means small, poorly fitted or top-dose-only effect, or effect the other way; inactive means flat fitted curve, though single readings scatter; the % refers to the polarisation.
target: Peptidyl-prolyl cis-trans isomerase NIMA-interacting 1 (Homo sapiens) (UniProt Q13526); experiment: qHTS Validation Assay to Find Inhibitors of Pin1 (AID 504536); conditions: Pin1 fluorescence polarization peptide binding assay; series mostly up to 57.5 µM
Source text: NIH Molecular Libraries Probe Production Network [MLPCN]
NIH Chemical Genomics Center [NCGC]
The unique chemical properties of Pro allow for the adoption of two completely distinct amide bond conformations (cis and trans). Peptidyl-prolyl cis/trans isomerases (PPIases) are evolutionary conserved enzymes that catalyze cis/trans isomerization of peptidyl-prolyl peptide bonds. Distinct from all other PPIases such as cyclophilins and FK506-binding proteins (FKBPs), Pin1 binds a subset of phos.Ser/Thr-Pro-containing proteins using its protein-targeting WW domain and isomerizes only specific phos.Ser/Thr-Pro bonds, which cannot be effectively catalyzed by other known PPIases.
Pin1-catalyzed conformational regulation can control a spectrum of activities of many key regulators in diverse cellular processes such as cell growth, genotoxic and other stress responses, immune response, germ cell development, neuronal differentiation and survival. Pin1 has emerged as a novel molecular timer that modulates its multiple targets at various steps of a given cellular process to synergistically control the amplitude and duration of a cellular response or process. Importantly, Pin1 is tightly regulated by multiple levels and its deregulation has an important role in a growing number of pathological conditions, including cancer, Alzheimer's disease, aging, asthma and microbial infection, providing a potentially new therapeutic option.
The goal of this screen is to find small-molecule inhibitors of Pin1 using a fluorescence polarization competition assay. A HiFluor-488-labeled peptide binds to the active site of Pin1 and can be displaced by compounds. Compounds were screened as a concentration-titration series that ranged from 57 uM to 0.7 nM.
NCGC Assay Protocol Summary:
Pin1 (0.6 uM) was dispensed into black, solid 1536-well plates at 2 uL/well in 10 mM HEPES (pH 7.5), 10 mM NaCl, 0.01% Tween20, 1 mM DTT, and 1% glycerol. Then, 23 nL of compounds or DMSO were delivered to each well using a pin tool. Two uL of Pin1-1b-HiFluor488 peptide (10 mM HEPES (pH 7.5), 10 mM NaCl, 0.01% Tween20, 1 mM DTT, and 1% glycerol, 0.02 uM Pin1-1b-HiFluor488) was then dispensed, and plates were incubated at room temperature for 10 min. The plates were measured on a ViewLux plate reader for fluorescence polarization signal using a 480/20 nM nm excitation filter and 540/25 nM nm S and P emission filters with a 20 second exposure. The %Activity was determined from the corrected fluorescence polarization values. Unlabeled Pin1-1c peptide was used as a control (3.5 mM two-fold serial; 20 uM final concentration) along with a 1x (0.3 uM) and 0x (no-enzyme) Pin1 enzyme control to normalize %Activity of identified inhibitors; 0x enzyme values corresponded to 100%Activity (full inhibition), while 1x Pin1 enzyme values were used to normalize 0%Activity (no inhibition).
Concentration-response curves were fitted to the signals arising from the resulting fluorescence polarization. The concentration-effect curves were then classified based on curve quality (r2), response magnitude and degree of measured activity, and compounds were subsequently categorized based on their curve class.
Keywords: Peptidyl prolyl isomerase, Pin1, fluorescence polarization, MLSMR, MLPCN, NIH Roadmap, qHTS, NCGC
Potency means the concentration at half of the fitted maximal effect.

Sequence of Peptidyl-prolyl cis-trans isomerase NIMA-interacting 1 (Homo sapiens) (Q13526 whole entry, looked up): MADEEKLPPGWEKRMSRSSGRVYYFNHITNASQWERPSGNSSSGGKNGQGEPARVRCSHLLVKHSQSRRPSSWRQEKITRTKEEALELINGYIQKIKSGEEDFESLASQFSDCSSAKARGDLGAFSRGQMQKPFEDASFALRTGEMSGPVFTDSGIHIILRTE

| Compound | Potency |
| --- | --- |
| O=Nc1c(-c2c(O)[nH]c3ccccc23)[nH]c2ccccc12 | inactive |
| C[C@H](Cc1ccccc1)Nc1ncnc2c1ncn2[C@@H]1O[C@H](CO)[C@@H](O)[C@H]1O | inactive |
| CN1C2CCCC1CC(NC(=O)c1nn(C)c3ccccc13)C2 (stereo unspecified) | inactive |
| C1CCC(N=C(NC23CC4CC(CC(C4)C2)C3)N2CCOCC2)CC1 | inactive |
| Oc1cc2c(c(Cl)c1O)CCNCC2c1ccccc1 (stereo unspecified) | inactive |
| CCc1ccc(/C=C2/SC(=S)NC2=O)cc1 | inactive |
| S=C(Nc1ccccc1)Nc1nccs1 | inactive |
| Cc1cccc(/C=C/c2ccccc2)n1 | inactive |
| CC[N+](CC)(CC)CC | inactive |
| O=C1c2ccccc2C(=O)c2c(NCCc3ccc(O)cc3)ccc(NCCc3ccc(O)cc3)c21 | inactive |
| Nc1c(S(=O)(=O)O)cc(Nc2ccc(Nc3nc(Cl)nc(Nc4ccc(S(=O)(=O)O)cc4)n3)c(S(=O)(=O)O)c2)c2c1C(=O)c1ccccc1C2=O | 2390 nM (active) |
